# Experimental data: PubChem BioAssay (NCI)
# About 83,000 compounds went through this panel and 20% of them were active in at least one assay; those are over-represented in the sample as a whole.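 Results are percent growth after 48 hours of single-concentration exposure. 100 means growth as in untreated cells, lower positive values show inhibition; negative values down to -100 show cell death.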 Values without a mark were called inactive. Calls of active or inactive are those of the source. How the source made its calls: active means growth percent below 10; inactive means the rest.
# Experiments:
# Assay in all cases: NCI-60 one-dose screen, 48 h (100 = growth as untreated, 0 = no growth, -100 = all killed)
# T-47D breast = details: 10 µM unless noted
# BT-549 breast = details: 10 µM unless noted
# MDA-MB-435 melanoma = details: 10 µM unless noted
# SW-620 colon = details: 10 µM unless noted
# MCF7 breast = details: 10 µM unless noted
# HCT-116 colon = details: 10 µM unless noted
# HCC-2998 colon = details: 10 µM
# KM12 colon = details: 10 µM unless noted
Structure (SMILES),growth (T-47D breast),growth (BT-549 breast),growth (MDA-MB-435 melanoma),growth (SW-620 colon),growth (MCF7 breast),growth (HCT-116 colon),growth (HCC-2998 colon),growth (KM12 colon)
C/C(=C(/c1ccc(Cl)cc1)c1ccc(OCCN2CCCC2)cc1)c1ccccc1,72.4%,73.4%,55.1%,51.4%,33.8%,47.4%,84.7%,25.6%
COc1cc(NCCN(CC(C)C)CC(C)C)c2ncc(C)cc2c1,20.3%,88.7%,-76.4% (active),68.1%,2.66% (active),31.8%,85.6%,68.6%
CNC(=O)c1cc(Oc2ccc(NC(=O)Nc3cc(C(C)(C)C)nn3-c3ccc4ncccc4c3)c(F)c2)ccn1,-17.7% (active),-38.2% (active),-88% (active),-0.427% (active),-6.46% (active),-51.8% (active),-31.5% (active),-23.8% (active)
CC(=O)Oc1ccccc1C(=O)N=C1[Se]CCN1C(=O)c1ccccc1OC(C)=O,-15.2% (active),-94.3% (active),-57.2% (active),-26.7% (active),5.48% (active),-44% (active),-4.02% (active),-12.6% (active)
Cn1c(Nc2ccc(C(F)(F)F)cc2)nc2cc(Oc3ccnc(-c4ncc(C(F)(F)F)[nH]4)c3)ccc21,48.5%,37.5%,28.8%,65.5%,82.3%,32.9%,73%,58.3%
COc1cc(C(=O)NNC(=O)c2ccc(NC(=O)CCl)cc2)cc(OC)c1OC,64.3%,66.8%,92.5%,65.5%,61.8%,44.5%,88.7%,99.7%
Cc1cc([C@@H](C)Nc2ccccc2C(=O)O)c2nc(N3CCOCC3)cc(=O)n2c1,-27.6% (active),22.3%,58%,35%,16.4%,23%,60.1%,57%
O=C(NO)c1ccc(Cn2c(=O)n(-c3ccccc3F)c(=O)c3ccccc32)cc1,8.62% (active),21.3%,-78.7% (active),0.226% (active),20.8%,-3.7% (active),-32.9% (active),-40.7% (active)
CC(C)=CCc1cc2c(cc1O)C1=C(C(=O)C3=C(C1=O)S(=O)(=O)CCN3)C(C=C(C)C)O2 (stereo not given),-2.63% (active),-73.6% (active),-52.6% (active),-18.9% (active),-50.7% (active),-24.8% (active),-66% (active),13.6%
Nc1c(Cl)cccc1[N+](=O)[O-],110%,114%,105%,94.6%,99.1%,112%,105%,107%
CCN1CCN(Cc2ccc(-c3cc4c(N[C@H](C)c5ccccc5)ncnc4[nH]3)cc2)CC1,29%,79.2%,37%,13.1%,48.6%,19.7%,14.3%,31.2%
C=C1[C@@H](O)C[C@H]2C(C)(C)C[C@H](Cl)C[C@]2(C)[C@H]1C[C@H](O)[C@H]1CC(=O)NC1=O,-20.3% (active),-24.1% (active),-44.6% (active),-1.83% (active),-18.8% (active),-28.8% (active),-44.9% (active),-18% (active)
C=C1CC[C@@H]2[C@](C)(COC(C)=O)[C@H](OC(C)=O)CC[C@@]2(C)[C@@H]1C/C=C1/C(=O)OC[C@H]1OC(C)=O,42.8%,27.4%,33.1%,-21.9% (active),22.9%,-37.3% (active),67.3%,52.8%
Nc1ncnc2c1ccn2-c1cccc(NC(=O)c2ccc(N3CCOCC3)c(C(F)(F)F)c2)c1,32.2%,57.5%,53.7%,66.5%,67.1%,24.9%,62.6%,31%
O=C(NC1CCNCC1)c1[nH]ncc1NC(=O)c1c(Cl)cccc1Cl,-3.82% (active),7.37% (active),-43.3% (active),6.16% (active),3.78% (active),4.77% (active),-2.4% (active),8.2% (active)
